This excerpt belongs to a sample that is enriched for hits.
CRE Fsk mod: Cell signaling CRE-BLA (Fsk stim); CHO CRE-bla reporter (cAMP response element driving beta-lactamase), forskolin EC10, beta-lactamase ratio; Potency, µM (top dose mostly 38.2 µM), for the others: at the top dose activity change, negative = inhibition, usual class: activators; actives 2.5% (n = 71,000); active = well fitted activation curve with a large enough effect in the signal ratio, with a control signal flat, not every such curve was filed as active; inconclusive = small, poorly fitted or top-dose-only effect, or effect the other way, or a change in a side signal; the % refers to the signal ratio; note: % of control where 0% means no effect
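qHTS titration format; CRE-bla CHO reporter; stimulus EC10 NKH 477, a water-soluble forskolin. Read: CCF4 460/530 nm ratio. Potency expressed as AC50 for activators or inhibitors.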
ERK AVP inh: qHTS Assay for Inhibitors of the ERK Signaling Pathway using a Homogeneous Screening Assay; actives 0.99% (n = 72,000); HEK293-V1b, vasopressin-stimulated pERK AlphaScreen; Potency, µM (highest dose often 57.5 µM), without a hit: top-dose activity, negative = inhibition, most hits filed as inhibitors; note: % is set by controls: 0 for no effect and ±100 for the full control effect; nearly all actives have a fitted effect of over 55% in size
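V1b-HEK293 cells; cpd 30 min 37C; 25 nM vasopressin 5 min; lyse 10 min; AlphaScreen beads 5 hr RT. Normalized to DMSO basal and 25 nM vasopressin; AC50 by Hill fit.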
Peg3 imprint: qHTS Assay for Compounds that Induce Erasure of Genomic Imprints; mouse ES Peg3-LacZ reporter, beta-gal luminescence, 40 h; Potency, µM (titrated, usually from 60.7 µM), for the others: at the highest dose activity change, positive = activation, actives largely listed as activators; actives 0.02% (n = 110,000); AID 1948, 2009
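Readout: BetaGlo luminescence (5 min, room temp) for LacZ from the normally silent maternal Peg3 allele in female Peg3LacZ-Neo ES cells. Cells 300/well, 40 h, 37C, 5% CO2. Data normalized per plate to negative controls.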
IkB sig inh: IkB Signaling; ABC-DLBCL IkBa-CBG/CBR dual luciferase ratio, 4 h; response scale: scaled: untreated 0%, proteasome inhibitor 100%; Potency, µM (top dose mostly 57.1 µM), without a hit: top-dose IkBa stabilization activation; actives 0.04% (n = 110,000); active = well fitted curve in the direction sought with a large enough effect in the signal ratio, not every such curve was filed as active; inconclusive = small, poorly fitted or top-dose-only effect, or a change in a side signal; the % refers to the signal ratio;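 note: the direction sought is a rising ratio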
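Luminescence ratio of IκBα-fused green versus native red beetle luciferase in OCI-Ly3 cells, 4 h post-doxycycline with compound; red signal alone, scaled from basal (0%) to zero light (-100%), flagged nonspecific or cytotoxic effects.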
An asterisk follows results filed as active; ? = inconclusive; · = no result given; ! = not active in a repeat; [ ] = dose if it differs, or a comment. Unless noted, calls come from the whole dose curve; as a rule, active = well fitted curve in the direction sought with a large enough effect; inconclusive = small, poorly fitted or top-dose-only effect, or another doubt; inactive = no such curve, though single readings can be large; an effect the other way counts as inactive or inconclusive. Potency is the fitted concentration of half-maximal effect.

SMILES | CRE Fsk mod | ERK AVP inh | Peg3 imprint | IkB sig inh
COc1cccc2cc(C(=O)N3CCc4ccccc43)c(=O)oc12 | 1% | -7% | -4% | 1%
CSC(=[SH+])N=N/C(=C1/C=CC=CN1)c1ccccn1.[Cu][Br] | · | · | -65%[10.9 µM] | ·
CN(Cc1ccco1)c1nc(-c2ccccc2Cl)nc2ccccc12 | ? | 13% | -3% | 2%[11.4 µM]
CCn1c(SCC(=O)NCCOC)nc2sc(C)c(C)c2c1=O | 10µM* | ? | -5% | -1%
CCOC(=O)c1oc2ccc(Br)cc2c1NC(=O)CN1CCN(C)CC1 | 0.02µM* | 29% | -5% | -2%
Cc1ccc(-c2nnc3n2N=C(c2ccccc2)CS3)cc1 | ? | · | -5% | 2%
O=C(NCCc1ccc(Cl)cc1)C1CCN(C(=O)c2sccc2-n2cccc2)CC1 | -13% | 16µM* | -18% | 5%
Cc1nc(SCC(=O)OCc2ccccc2)c2c(=O)n(C)c(=O)n(C)c2n1 | 16% | · | -14% | 0%
CN[C@@H]1[C@H](O)[C@H](NC)[C@@H]2O[C@]3(O)C(=O)C[C@@H](C)O[C@H]3O[C@@H]2[C@H]1O | -5% | · | · | 1%[11.4 µM]
C=CC(=O)OCCCCCCOC(=O)C=C | ? | 13% | -12% | ?
CN(C)c1ncc2nc(-c3ccc(F)cc3)c(=O)n(C[C@H]3CCCO3)c2n1 | 2.5µM* | -13% | -8% | 0%[11.4 µM]
CCOC(=O)Cc1csc(NC(=O)CSc2ncnc3c2cnn3-c2ccc(OC)cc2)n1 | ? | 5µM* | -77% | ?
Cc1ccccc1Cn1c(-c2cncs2)nc2ccccc21 | ? | -28% | · | 3%
Cc1cccc(-n2c(SCc3cc(=O)n4ccsc4n3)nc3ccccc32)c1 | 1.6µM* | -12% | -24% | ?
Nc1ccc(-c2nc3ccccc3[nH]2)cc1 | -16% | · | -86% | 16%
Cc1nc2cnc(N(C)C)nc2n(C[C@H]2CCCO2)c1=O | 10µM* | -13% | ? | 0%[11.4 µM]
CC(=O)Oc1ccc(/C=C\C(=O)C[C@@H]2O[C@@H](Oc3cc(OC(C)=O)c4c(c3)O[C@@H](c3ccc(OC(C)=O)cc3)CC4=O)[C@H](OC(C)=O)[C@H](OC(C)=O)[C@@H]2OC(C)=O)cc1 | ? | · | · | -1%[11.4 µM]
CC(=O)c1c(O)c(C)c(O)c2c1OC1=CC(=O)[C@H](C(C)=O)C(=O)[C@]12C | ? | · | · | 0%[11.4 µM]
N#CC(Cc1ccc(O)c(O)c1)C(=O)N1CCc2ccccc21 (stereo not drawn) | · | · | -26% | ·
CCOc1cc(C2CC(=O)Nc3cc4c(cc32)OCCO4)ccc1O (stereo not drawn) | · | · | -13%[10.9 µM] | 1%
CN(C)C(=O)c1ccc(-c2ccc3ncnc(NCc4ccccc4)c3c2)cc1 | ? | 25µM* | -4% | -1%[11.4 µM]
CCOC(=O)c1c(CN2CCN(C)CC2)oc2ccc(O)cc12 | -11% | -1% | -11% | -1%
Oc1cccc2ccc(SSc3ccc4cccc(O)c4n3)nc12 | -6%[7.6 µM] | 14%[11.5 µM] | -3%[10.9 µM] | 0%[11.4 µM]
CC(=O)OCC1OC(C#CCC2CCCCC2)C=CC1OC(C)=O (stereo not drawn) | · | -4%[11.5 µM] | · | ·
CCCc1nc(NCc2ccco2)c(C#N)c2c1COC(C)(C)C2 | 13µM* | -23% | 6% | -3%
SMILES | CRE Fsk mod | ERK AVP inh | Peg3 imprint | IkB sig inh
Cc1ccc(S(=O)(=O)N2CCN(C3CC(=O)N(Cc4ccccc4)C3=O)CC2)cc1C (stereo not drawn) | -17% | 9% | -15% | ?
O=C(CSc1nnc(COc2ccccc2Cl)o1)NC(=O)NC1CCCC1 | -3% | 20µM* | -4% | ?
O=C(Nc1ccc(-c2nc3ccccc3o2)c(O)c1)c1cc(-n2cnnc2)ccc1Cl | ? | 6.3µM* | 3% | ?
COc1ccc(-c2nc3cncnc3n(-c3ccccc3)c2=O)cc1 | 2.5µM* | -20% | 3% | 3%[11.4 µM]
CCn1c(N2CCN(S(=O)(=O)c3ccccc3C(F)(F)F)CC2)nc2ccccc21 | -9% | 32µM* | -12% | ?
N#Cc1cccc(-c2nc(NCc3cccnc3)c3ccccc3n2)c1 | 10µM* | ? | 4% | 1%[11.4 µM]
C/C(CCN1CCCc2nc(C)c(C)cc21)=N\OC[C@@H](O)[C@@H]1O[C@@H]2OC(C)(C)O[C@@H]2[C@H]1O | · | 21%[11.5 µM] | · | ·
COC(=O)[C@@]1(Cc2ccc(OC)cc2)[C@H]2c3cc(C(=O)N(C)C)n(Cc4ccc(C)c(F)c4F)c3C[C@H]2CN1C(=O)c1ccccc1 | 20µM* | 12% | -28% | ·
O=C1c2ccccc2C(=O)N1c1cccc(-c2nc3ccccc3o2)c1 | 3.2µM* | 4% | 7% | 2%
Clc1cccc(-n2ncc3c(NCCCN4CCOCC4)ncnc32)c1 | · | · | -15%[10.9 µM] | ?
COc1cc2c(cc1OC)C1=C(C#N)CCC(=O)N1CC2 | ? | ? | 5% | -2%
CCc1nc(SCC(=O)N2CCC(C)CC2)c2c(=O)n(C)c(=O)n(C)c2n1 | 10µM* | · | -16% | 1%
Nc1ncnc2c1ncn2[C@@H]1CCCO1 | -2% | 39% | · | 6%
COC(=O)c1c(C#N)c(N)nc2c1CCCC2 | 10µM* | -15% | 8% | -2%
O=C(NCCOC(=O)c1ccncc1)c1ccccc1 | -1% | 1% | 3% | 0%
COc1ccccc1N1CCN(C(=O)CCc2ccc(S(=O)(=O)NC(C)C)cc2)CC1 | 2% | -27% | -2% | ?
Cc1nc2cnc(Oc3ccccc3)nc2n(CCc2ccccc2)c1=O | ? | 12% | · | 1%[11.4 µM]
CN1C[C@@H](C(=O)N[C@]2(C)O[C@]3(O)[C@H]4CCCN4C(=O)[C@H](Cc4ccccc4)N3C2=O)C[C@H]2c3cccc4[nH]cc(c34)C[C@@H]21 | -26% | -6% | · | -7%
N#CC(=C(/N)Sc1ccccc1N)/C(C#N)=C(/N)Sc1ccccc1N | -7% | 0.2µM* | -34% | ?
Cc1cc(NCCN2CCOCC2)n2nc(C)c(-c3ccc(Cl)cc3)c2n1 | 1.3µM* | -6% | -5% | -1%
Cc1ccc(C)c(-n2c(Cc3cc(=O)[nH]c(=O)[nH]3)nnc2SCC(=O)NCc2ccco2)c1 | ? | -19% | -7% | 0%
COc1ccc(N(Cc2ccccc2)C(=O)c2nc(S(C)(=O)=O)ncc2Cl)cc1 | · | · | -38%[10.9 µM] | ?
COc1cc2c(cc1OC)C1=C(C#N)CN(C3CCCCC3)CN1CC2 | 1.6µM* | · | -5% | 9%
CC1CN(C(c2cccs2)c2sc3ncnn3c2O)CC(C)O1 (stereo not drawn) | 2% | · | -4% | -4%

Assay outcomes from PubChem BioAssay.
